# Data published in PubChem BioAssay (NCATS).
# Inconclusive results are not listed. Values without a mark were called inactive. The source made the active and inactive calls. The call rests on the fitted dose curve; in most records, active means well fitted inhibition curve with a large enough effect; inconclusive means small, poorly fitted or top-dose-only effect; inactive means flat fitted curve, though single readings scatter.
# Test system: NIH3T3
# Assay: Cytotoxic Profiling of Annotated Libraries Using Quantitative High-Throughput Screening (AID 1296008); further: nearly all actives have a fitted effect of over 60% in size
# Conditions: Five cell lines viability, CellTiter-Glo ATP luminescence, 48-72 h; max response: hits give low values
# Outline: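 Compounds were pin-transferred onto cells and incubated 48 or 72 hr at 37 degree Celsius, 95% humidity. CellTiter-Glo was added, plates sat 10 min at room temperature, then ATP-coupled luminescence was imaged as the viability read-out.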
# On the % scale 0 is the no-effect control and ±100 the full control effect; potency means the concentration at half of the fitted maximal effect.
Compound,max response [%],Potency
C=C(C)C1CCC2(C(=O)O)CCC3(C(=O)O)C(CCC4C5(C)CCC(O)C(C)(C(=O)O)C5CCC43C)C12 (centres undefined),1.18,
C[C@@H]1CCC2C(C)(C)[C@H](O)CC[C@]2(C)[C@@]12Cc1c(O)cc3c(c1O2)CNC3=O (some centres undefined),-63,
CCCC1(c2ccccc2)NC(=O)N(CC(=O)N(C)Cc2c(F)cccc2Cl)C1=O (centres undefined),-2.22,
COc1ccc(C(O)C(C)OC2OC(CO)C(O)C(O)C2O)cc1 (centres undefined),-2.23,
COc1c2c(c(C)c3c1C(=O)OC3)OC1(C)CC(O)C(C(C)(C)O)C(C)(CCC(=O)O)C1C2 (centres undefined),0.542,
CC1=CC(=O)C(=C(C)C)CC2C1CCC2(C)O (centres undefined),-2.64,
C/C1=C\C[C@]2(C)C(=O)C(O)=C([C@H](C)CO)[C@H]2C/C=C(\C)[C@@H](O)CC/C(C)=C/CC1,-2.65,
CC1CC(O)/C=C/C(O)C(O)CC(=O)Cc2c(Cl)c(O)cc(O)c2C(=O)O1 (centres undefined),-18.1,
C/C=C/C=C/[C@@H]1O[C@](O)([C@H](CC)C(=O)NC/C=C/C=C(\C)[C@@H](OC)[C@@H](C)C2OC(/C=C/C=C/C=C(\C)C(=O)c3c(O)cc[nH]c3=O)[C@H](O)[C@@H]2O)[C@H](O)[C@H](O)C1(C)C (some centres undefined),-4.29,
C[C@@H]1C(=O)O[C@H]2[C@H](O)C34[C@H]5C[C@@H](C(C)(C)C)C36[C@@H](OC(=O)[C@@H]6O)O[C@@]4(C(=O)O5)[C@@]12O (some centres undefined),-2.5,
COCC1OC(OC(C)(C)C2CCC3(C)C=C(C4CCC5C4(C)CC(O)C4OC(C(C)(C)OC6OC(CO)C(O)C(O)C6NC(C)=O)CCC45C)CCC3O2)C(NC(C)=O)C(O)C1O (centres undefined),1.73,
C/C=C/C=C/C=C/C(=O)OC1C=C(C=O)C(O)(C(=O)O)C2(C)CCCC(C)(C)C12 (centres undefined),3.49,
COc1ccc(CCO[C@@H]2O[C@H](CO[C@@H]3OC[C@H](O)[C@H](O)[C@H]3O)[C@@H](O)[C@H](O)[C@H]2O)cc1,-5.95,
Cc1cc(OCc2nnc(SC3CCCC3)n2-c2cccnc2)ccc1-c1ccc(S(C)(=O)=O)cc1,,10.3 µM (active)
CC(C)CNCc1ccc(-c2ccccc2S(=O)(=O)N2CCCC2)cc1,-1.63,
CC(C)(C)NS(=O)(=O)c1cncc(-c2cc(F)c3nc(N)nn3c2)c1,3.5,
CC(C)c1ccc2c(c1)C(=O)CC1[C@@](C)(C(=O)O)CCC[C@]21C (some centres undefined),0.286,
CC1C(OC(=O)c2ccccc2)C(O)C2C(C(=O)O)=COC(OC3OC(CO)C(O)C(O)C3O)C12 (centres undefined),4.34,
CC1(C)CC[C@]2(C(=O)O[C@@H]3O[C@H](CO)[C@@H](O)[C@H](O)[C@H]3O)CC[C@]3(C)C(=CCC4[C@@]5(C)C[C@@H](O)[C@H](O)[C@@](C)(CO)C5CC[C@]43C)C2[C@@H]1O (some centres undefined),2.98,
CCNC(=O)C1OC(n2cnc3c(N)nc(NCCc4ccc(CCC(=O)O)cc4)nc32)C(O)C1O (centres undefined),-0.422,

Compound,max response [%],Potency
O=S(=O)(c1ccc(S(=O)(=O)n2cnc3ccccc32)cc1)N1CCCCCC1,-4.79,
CC(=O)C1=C(C)N(c2cccc(C(F)(F)F)c2)C(=O)N[C@H]1c1ccc(C#N)nc1,-21.8,
CCCN1CCN(c2ccc(C(=O)NC3(C(=O)NCC#N)CCCCC3)cc2)CC1,1.62,
Cc1cc(C)c2c(N)c(C(=O)NCc3ccc(Cl)cc3)sc2n1,-1.38,
C[C@H]1O[C@@H](O[C@H]2CC[C@@]3(C)C(CC[C@]4(C)C3CC=C3C5CC(C)(C)CC[C@]5(C(=O)O)CC[C@]34C(=O)O)C2(C)C)[C@H](O)[C@@H](O)[C@@H]1O (some centres undefined),3.7,
O=C(NCC(O)CO)c1ccncc1Nc1ccc(I)cc1F (centres undefined),,7.31 µM (active)
CC(C)O[C@@H]1O[C@H](CO)[C@@H](O)[C@H](O)[C@H]1O,4.22,
CC(C)=CCC/C(C)=C/CCC1(C)Oc2c(c(O)cc3c2CN(C(CCC(=O)O)C(=O)O)C3=O)CC1O (centres undefined),-11,
O=C(c1ccc2nccnc2c1)N1CCCCC1,-40.7,
C=C1C[C@]23C[C@H]1CC[C@H]2[C@]1(C)CCC[C@@](C)(C(=O)O)[C@H]1[C@@H]3C(=O)O,2.88,
COc1ccc(/C=C/C(=O)O[C@@H]2[C@@H](O)[C@@H](O)[C@H](O[C@@H]3C=C(CO)[C@H]4[C@H](O[C@@H]5O[C@H](CO)[C@@H](O)[C@H](O)[C@H]5O)OC=C[C@H]43)O[C@H]2C)cc1O,-43,
Cc1cnc(NC(=O)Nc2cc(Br)c(C)cc2OCC2CNCCO2)cn1 (centres undefined),,2.31 µM (active)
CC(=O)O[C@@H]1c2c(C)coc2C(=O)[C@@]23O[C@@H]2CC[C@H](C)[C@@]13C,4.3,
C=CC1(C)C=C2C(=O)OC(=O)C3=C(CCCC3(C)C)C2(O)CC1 (centres undefined),0.193,
C[C@@H]1CN(Cc2ncccn2)C[C@H]1c1nc2c(cnn2C2CCOCC2)c(=O)[nH]1,-4.05,
CO[C@H]1/C=C/[C@@](C)(O)/C=C/C(=O)O[C@H](C)[C@@H](C)CC/C=C/1C,,3.21 µM (active)
CC(=O)OC[C@@]12C(=O)C[C@@H](C)[C@]3(C[C@@H](c4ccoc4)O[C@H]3OC(C)=O)[C@H]1CCC[C@]21CO1,3.02,
CC(C)(C)OC(=O)N1CCC(OCc2nc(-c3ccncc3)no2)CC1,-1.32,
COc1cc2c(cc1OC)N1C(=O)C[C@]34C=CCN5CC[C@@H]2[C@@H](CC3)[C@]514,-2.04,
